Screening data: PubChem BioAssay, National Center for Advancing Translational Sciences (NCATS)
HCMV antiviral: qHTS Assay for inhibitors of the human cytomegalovirus (HCMV); HFF cells, HCMV-luciferase reporter, 72 h; active compounds read low; activity change, negative = inhibition, % at 57.5 µM; 4.5% of 410,000 active; in the data active = activity change below about -60%; inconclusive = no clear call, values can overlap the other calls; inactive = above about -39%
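Two-dose cell screen: HFF monolayers treated with compounds and infected with luciferase-expressing HCMV at 1 PFU/cell, 72 h at 37C, then lysed for luciferase measurement.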
Giardia FBPA inh: qHTS Assay for Inhibitors of Fructose-1,6-bisphosphate Aldolase from Giardia Lamblia; purified Giardia FBPA; Potency, µM (series often up to 59.6 µM), for inactives: at the highest dose activity, negative = inhibition, most hits filed as inhibitors; 0.71% of 290,000 active; note: potency is the fitted concentration of half-maximal effect; nearly all actives have a fitted effect of over 55% in size
Target sequence (A8B2U2 whole entry, looked up): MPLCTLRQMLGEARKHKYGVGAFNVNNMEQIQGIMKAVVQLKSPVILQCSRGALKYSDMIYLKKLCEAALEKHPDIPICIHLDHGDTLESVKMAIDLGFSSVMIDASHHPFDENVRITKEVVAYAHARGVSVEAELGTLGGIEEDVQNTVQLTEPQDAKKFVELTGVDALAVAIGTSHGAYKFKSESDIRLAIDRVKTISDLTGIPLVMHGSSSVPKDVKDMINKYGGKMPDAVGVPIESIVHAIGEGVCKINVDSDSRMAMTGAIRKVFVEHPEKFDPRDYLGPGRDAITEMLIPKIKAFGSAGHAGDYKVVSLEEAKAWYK
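Giardia FBPA (40 nM reagent) was preincubated 10 min at RT with compound (up to 57.5 uM final), then substrate plus GAPDH/TPI/NAD/arsenate coupling system with diaphorase/resazurin was added; resorufin fluorescence (525/598 nm) was read after 20 min.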
Vaccinia Venus: qHTS for Stage-Specific Inhibitors of Vaccinia Orthopoxvirus: Venus Reporter Primary qHTS | Vaccinia virus Venus reporter expression, fluorescence | Potency, µM (titrated, usually from 36.5 µM), inactives show top-dose activity change, negative = inhibition, actives largely listed as inhibitors | 0.46% of 330,000 active; calls by dose curve; tested in A549 cells; note: potency is the fitted concentration of half-maximal effect; nearly all actives have a fitted effect of over 30% in size
VACV mCherry inh: qHTS for Stage-Specific Inhibitors of Vaccinia Orthopoxvirus: mCherry Reporter Primary qHTS | Vaccinia virus mCherry reporter infection, fluorescence | Potency, µM (doses to about 36.5 µM), inactives show at the highest dose activity change, negative = inhibition, most hits filed as inhibitors | 0.63% of 310,000 active | AID 720579, 2013; calls by dose curve; tested in A549 cells; note: potency is the fitted concentration of half-maximal effect; nearly all actives have a fitted effect of over 35% in size
FMDV inh: High Throughput Screening for Foot and Mouth Disease Virus Antivirals | FMDV antiviral cell-based qHTS | Potency, µM (top dose mostly 57.9 µM), for inactives: top-dose activity change, negative = inhibition, hits mostly inhibitors | 1.2% of 410,000 active; calls by dose curve; tested in HEK293T cells; note: read-out not given here; potency is the fitted concentration of half-maximal effect; nearly all actives have a fitted effect of over 45% in size
HCV inh: qHTS Assay for Inhibitors of Hepatitis C Virus (HCV); Huh7.5.1 HCVcc-Cre infection, luciferase reporter, 44 h; Potency, µM (series often up to 41.8 µM), without a hit: top-dose activity change, negative = inhibition, hits mostly inhibitors; 3.4% of 340,000 active; AID 651820, 2012; note: potency is the fitted concentration of half-maximal effect
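Reporter virus HCVcc-Cre (~0.5 moi) infects cells exposed to compound; seeding density 1,000 cells/well with 4 h settling beforehand. Luminescence, 15 sec read, taken 44 h post-infection following a 15 min RT substrate incubation.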
* marks the source's active call; other numbers are inactive results; i = inactive; ? = inconclusive; . = not tested or not shown. A selection: hits, their analogues and other compounds. The true share with any hit is near 7.5%. Unless noted, calls come from the whole dose curve; as a rule, active = well fitted curve in the direction sought with a large enough effect; inconclusive = small, poorly fitted or top-dose-only effect, or another doubt; inactive = no such curve, though single readings can be large; an effect the other way counts as inactive or inconclusive. % is set by controls: 0 for no effect and ±100 for the full control effect.

SMILES	HCMV antiviral	Giardia FBPA inh	Vaccinia Venus	VACV mCherry inh	FMDV inh	HCV inh
Cc1ccc(C)c(N=Cc2cc3c(cc2[N+](=O)[O-])OCO3)c1	5.3	3.15µM*	-2.5%	4.3%	-8.9%	3.2%
COc1ccc(S(=O)(=O)N2CCCCCC2)cc1NC(=O)CN(C)Cc1ccc2c(c1)OCO2	?	.	.	.	-14.6%	11.2µM*
CNC(=O)c1c2c(nc3ccc(Br)cc13)CCCC2	-1.2	7.0%	?	i	-24.6%	25.1µM*
Cc1ccc(-c2cc3c(nn2)-c2ccccc2C3=O)cc1	0.0	-8.0%	3.2%	?	10µM*	-2.0%
CCOC(=O)C1(C)CCN1C(=O)c1ccc(C(=O)OC)cc1 (centres undefined)	25.7	.	-10.8%	-0.1%	0.6%	.
COc1cc2c(cc1NC(=O)CN(C)Cc1cccc(OC)c1OC)oc1ccccc12	-24.8	-10.7%	-27.7%	-17.2%	-1.0%	3.55µM*
COC(=O)c1cc2ccc(OC)cc2c2cc(OC)c(OC)cc12	-30.2	.	?	-25.5%	?	1.41µM*
O=C(Cc1nnc(NC(=O)Nc2ccc(Cl)cc2)s1)NCc1ccccc1	-13.4	2.9%	-7.4%	i	-20.5%	12.5%
COc1ccc(N2CCN(C(=O)c3ccc4c(c3)N(Cc3ccc(F)cc3)C(=O)c3ccccc3S4=O)CC2)cc1 (centres undefined)	-29.9	.	-16.7%	-27.8%	-10.1%	.
Cc1cccc(C(CC(=O)O)n2cccc2)c1 (centres undefined)	38.5	-2.0%	-6.1%	i	5.9%	2.7%
Cc1ccc(NC(=O)Nc2ccc3c(c2)OCO3)c(OC(F)F)c1	62.0	-8.4%	-13.3%	-13.7%	50.0%	-26.5%
NC(=O)CC(NC(=O)Cc1ccc(Br)cc1)c1ccc(NC2CCN(Cc3ccccc3)CC2)c([N+](=O)[O-])c1 (centres undefined)	-93.5*	-6.1%	?	?	9.3%	1.7%
CCc1nc2c(OCC3COc4ccccc4O3)cccn2c1N(C)C(=O)c1cccc(OC)c1 (centres undefined)	-18.3	.	-1.9%	-1.1%	-26.9%	.
CC(C)CNc1ccc2c(n1)C(=O)N([C@H](C)C(=O)N[C@H](CO)c1ccccc1)C2	26.1	.	.	.	.	.
CC(C)c1c(C(=O)NCc2ccccn2)cnn1-c1nccc(-c2ccccc2F)n1	.	.	-20.9%	-1.9%	-7.0%	.
COc1ccccc1NC(=O)COc1ccc(/C=N/NC(=O)CSCc2ccc(Cl)cc2)cc1	-18.3	4.8%	-4.1%	i	17.8µM*	?
COC(=O)c1c(NC(=O)CSc2ncnc3c2cnn3-c2ccccc2Cl)sc2c1CCCC2	-85.4*	-1.5%	.	.	-21.2%	?
COc1cc(Cl)c(S(=O)(=O)NCCCn2ccnc2)cc1Cl	?	-12.0%	-15.9%	i	16.5%	-12.6%
COc1cccc(CN(C)CC(=O)Nc2cc3oc4ccccc4c3cc2OC)c1	18.3	12.8%	-16.6%	i	2.2%	15.8µM*
CCCN(CCC)Cc1cc(=O)oc2ccccc12	-15.5	.	.	.	.	.
Cc1oc(-c2ccc(Cl)cc2)nc1CSCC(=O)NC1CCN(Cc2ccccc2)CC1	-84.8*	0.9%	-12.8%	-26.4%	?	3.98µM*
COc1ccc(O)c(C2Nc3ccccc3-n3c(-c4ccccc4)c4c(=O)n(C)c(=O)n(C)c4c32)c1 (centres undefined)	?	.	-23.3%	?	39.8µM*	.
COC(=O)CCC(=O)OC1(C)C(=O)C2=CN(CCCCO)C(c3ccc(OC)cc3)=CC2=C(Br)C1=O (centres undefined)	.	5.01µM*	.	.	.	.
Cc1cc2c(c(C)c1Cl)C(c1ccc3c(c1)OCO3)CC(c1ccccc1)O2 (centres undefined)	.	-5.8%	.	.	.	.
